Inconclusive results are not listed. Values without a mark were called inactive. Active and inactive are the calls of the source. Calls come from the whole dose curve.
These compounds were tested against Neuropeptide S receptor (Homo sapiens) (UniProt Q6W5P4) (assay: Confirmation Concentration-Response Assay for Antagonists of the Neuropeptide S Receptor: cAMP Signal Transduction, SAR for Probe). Details: CHO-NPSR cells, cAMP TR-FRET, antagonist mode; series mostly up to 47.8 µM; activity change, negative = inhibition: at the top concentration.
Neuropeptide S receptor (Homo sapiens), sequence (Q6W5P4 whole entry, looked up): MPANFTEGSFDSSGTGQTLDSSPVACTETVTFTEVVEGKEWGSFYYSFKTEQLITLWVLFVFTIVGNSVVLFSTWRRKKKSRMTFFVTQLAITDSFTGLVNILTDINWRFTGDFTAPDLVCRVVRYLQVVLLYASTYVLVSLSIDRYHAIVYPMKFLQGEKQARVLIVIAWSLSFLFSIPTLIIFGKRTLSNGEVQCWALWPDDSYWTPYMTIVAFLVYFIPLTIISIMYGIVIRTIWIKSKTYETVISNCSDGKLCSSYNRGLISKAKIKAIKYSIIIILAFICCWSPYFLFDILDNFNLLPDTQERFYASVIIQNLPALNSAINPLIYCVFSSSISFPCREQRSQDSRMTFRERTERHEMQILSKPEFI
Text: NIH Chemical Genomics Center [NCGC] NIH Molecular Libraries Probe Production centers Network [MLPCN] MLPCN Grant: X01-DA026210-01 Assay Submitter (PI): Heilig, Markus Alexander NCGC Assay Overview: Neuropeptide S receptor (NPSR), previously known as GPR154, is a recently de-orphanized G protein coupled receptor. Its endogenous ligand is the 20 amino acids peptide Neuropeptide S (NPS). […] NPS and its receptor are found in various tissues. Specifically they are highly expressed in brain areas that have been implicated in modulation of arousal, stress and anxiety. Central administration of NPS in mice produces an unusual profile of activity by inducing wakefulness and arousal, while at the same time suppressing anxiety. Therefore, NPSR may represent a novel drug target for the treatment of sleep and anxiety disorders. To identify NPSR antagonists, we developed a cell-based cAMP assay. NPS can stimulate the production of cAMP in Chinese hamster ovary cells stably expressing NPS receptor. This change in intracellular cAMP level can be detected by a homogeneous LANCE cAMP assay based on the TR-FRET (time resolved fluorescence resonance energy transfer) between a europium-labeled cAMP tracer complex and a cAMP-specific antibody labeled with Alexa Fluor 647. The europium-labeled cAMP tracer complex is formed by the tight interaction between Biotin-cAMP (b-cAMP) and streptavidin labeled with Europium-W8044 chelate (Eu-SA). Light pulse at 320 nm excites the europium of the cAMP tracer and the energy emitted is transferred to the Alexa molecule bound to the cAMP antibody, generating a TR-FRET signal at 665 nm. Residual energy from the europium will produce a light at 620 nm. The native unlabeled cAMP from cell lysates competes with the europium-cAMP tracer for antibody binding and reversely reduces the emission signal of Alexa by interrupting FRET between the two labeled molecules. Both emission signals from the FRET donor (620 nm) and the acceptor (665 nm) can be detected by a plate reader in the TRF mode. Expression of result in fluorescence ratio (665 nm/620 nm) helps to normalize differences due to cell density and reagent dispensing. This assay was successfully optimized to a 1536-well plate format. Select compounds from the primary screen (AID 1461) were chosen for confirmation based on potency, efficacy, SAR, and activity across other assays in PubChem and at NCGC. Other compounds are analogs of active compounds from the primary screen.
NCGC Assay Protocol Summary: A Chinese hamster ovary (CHO) cell line stably expressing the NPS receptor (CHO-NPSR) was obtained from Dr. Heilig lab at NIAAA and maintained in F-12 Kaighn's media (Invitrogen, Carlsbad, CA, 21127) supplemented with 10 % FBS, 100 units/ml penicillin, 100 ug/ml streptomycin and 250 ug/ml geneticin at 37C, 5% CO2 in a humidified atmosphere. Before the assay, aliquots of cells were frozen and stored at -135C. The assay was performed in 1536-well format. Data are reported for both the ratio of the two emission wavelengths, and also for the component 'donor' channel, Em2=620. […] IC50 values were determined from concentration-response data modeled with the standard Hill equation. NPS 1536-well assay protocol: (1) Fresh or frozen CHO-NPSR cells were suspended in F-12 Kaighn's media supplemented with 10 % FBS, 100 units/ml penicillin and 100 ug/ml streptomycin. Cells were plated at 4 ul/well (1200 cells) to white, tissue culture treated 1536-well plates, and then cultured at 37C, 5 % CO2 for 16 to 30 hours. (2) Add 23 nl/well of compound in DMSO solution. The final titration for each compound was between 0.6 nM and 46 uM. (3) Add 1 ul of stimulation reagent (1X HBSS buffer, 5 mM HEPES, 0.1% BSA, 500 uM RO-201724 (Sigma-Aldrich, B8279), 1.5% Alexa 647-labeled anti-cAMP antibody (from Perkin Elmer), 100 nM NPS) (4) Incubation at 37C, 5 % CO2 for 60 min. (5) Add 1 ul/well detection reagent. […]
With COc1ccc2c(c1)Oc1ncn(CCN3CCOCC3)c(=N)c1C2c1ccc(OC)c(OC)c1 (stereo not given) the Potency was 19.4 µM (active). With COc1ccc(C2c3c(ncn(CCCc4ccccc4)c3=N)Oc3ccc4ccccc4c32)cc1OC (stereo not given) the Potency was 24.4 µM (active). For COc1cccc(C2c3c(ncn(-c4ccccc4SC)c3=N)Oc3ccc4ccccc4c32)c1 (stereo not given), the Potency was 7.72 µM (active). In the case of CCC(C)(CCN1CCOCC1)N(Cc1cc2ccccc2n(C)c1=O)C(=O)C1CCCCC1 (stereo not given), the Potency is reported as 0.308 µM (active). With COc1cccc(C2c3c(ncn(-c4cccnc4)c3=N)Oc3ccc4ccccc4c32)c1 (stereo not given) the Potency was 12.2 µM (active). COc1ccc(C2C3=C(N=CN(CCN4CCOCC4)C3N)Oc3ccccc32)cc1OC (stereo not given) was tested, and the “activity change, negative = inhibition” value was -10.3%. For COc1cccc(C2c3c(ncn(Cc4cccs4)c3=N)Oc3ccc4ccccc4c32)c1 (stereo not given), the Potency was 19.4 µM (active). For COc1ccc(C2c3c(nc(CCCc4ccccc4)[nH]c3=O)Oc3ccc4ccccc4c32)cc1OC (stereo not given), the “activity change, negative = inhibition” value was -18.2%. OC(c1ccccc1)(c1ccccc1)c1cnc2ccccn12 was tested, and the “activity change, negative = inhibition” value was -18.7%. With COc1cccc(C2c3c(ncn(-c4ccccc4OC)c3=N)Oc3ccc4ccccc4c32)c1 (stereo not given) the Potency was 6.14 µM (active). With COc1cccc(C2c3c(ncn(-c4ccccc4Br)c3=N)Oc3ccc4ccccc4c32)c1 (stereo not given) the Potency was 12.2 µM (active). For COc1cccc(C2c3c(ncn(-c4ccccc4C(C)(C)C)c3=N)Oc3ccc4ccccc4c32)c1 (stereo not given), the Potency was 12.2 µM (active). With COc1cccc(C2c3c(ncn(-c4ccc(C(C)(C)C)cc4)c3=N)Oc3ccc4ccccc4c32)c1 (stereo not given) the Potency was 15.4 µM (active). In the case of Cc1c(P(=S)(c2ccccc2)c2ccccc2)c2ccccc2n1CCc1ccccc1, the “activity change, negative = inhibition” value is reported as -9.1%. For O=C1OC(c2ccccc2)(c2ccccc2)N2CCN(C(=O)NCc3ccc(F)cc3)CC12 (stereo not given), the Potency was 1.94 µM (active). For COc1cccc(C2c3c(ncn(-c4cccc(OC)c4)c3=N)Oc3ccc4ccccc4c32)c1 (stereo not given), the Potency was 9.72 µM (active). In the case of COc1cccc(C2c3c(ncn(-c4ccc(F)cc4)c3=N)Oc3ccc4ccccc4c32)c1 (stereo not given), the Potency is reported as 15.4 µM (active). For C[n+]1cc(C(O)(c2ccccc2)c2ccccc2)n2ccccc21, the “activity change, negative = inhibition” value was -11.9%. In the case of CCOC(=O)c1ccc(-n2cnc3c(c2=N)C(c2cccc(OC)c2)c2c(ccc4ccccc24)O3)cc1 (stereo not given), the Potency is reported as 15.4 µM (active). With COc1cccc(C2c3c(ncn(-c4ccccc4-c4ccccc4)c3=N)Oc3ccc4ccccc4c32)c1 (stereo not given) the Potency was 38.7 µM (active). For COc1cccc(C2c3c(ncn(-c4cccc(C#N)c4)c3=N)Oc3ccc4ccccc4c32)c1 (stereo not given), the Potency was 19.4 µM (active). With COc1ccc(C2c3c(ncn(CCc4ccccc4)c3=N)Oc3ccc4ccccc4c32)cc1OC (stereo not given) the Potency was 24.4 µM (active). With COc1cccc(C2c3c(ncn(-c4ccc(C)cc4)c3=N)Oc3ccc4ccccc4c32)c1 (stereo not given) the Potency was 12.2 µM (active). For COc1ccc(C2c3c(N)nc(CCc4ccccc4)nc3Oc3ccc4ccccc4c32)cc1OC (stereo not given), the Potency was 48.7 µM (active). COc1ccc(C2c3c(nc(Cc4ccccc4)[nH]c3=O)Oc3ccc4ccccc4c32)cc1OC (stereo not given) was tested, and the “activity change, negative = inhibition” value was -20.3%. For c1ccc(P(c2ccccc2)c2cnc3ccccn23)cc1, the “activity change, negative = inhibition” value was -26.4%. In the case of O=C(NCc1ccc(F)cc1)n1c(-c2ccccc2)c(P(=S)(c2ccccc2)c2ccccc2)c2ccccc21, the “activity change, negative = inhibition” value is reported as -26.1%. With COc1cccc(C2c3c(ncn(-c4ccc(NC(C)=O)cc4)c3=N)Oc3ccc4ccccc4c32)c1 (stereo not given) the Potency was 19.4 µM (active). With COc1ccc(C2c3c(n(Cc4ccccc4)cnc3=N)Oc3ccc4ccccc4c32)cc1OC (stereo not given) the Potency was 48.7 µM (active). With COc1cccc(C2c3c(ncn(-c4ccc(Br)cc4)c3=N)Oc3ccc4ccccc4c32)c1 (stereo not given) the Potency was 15.4 µM (active). COc1cccc(C2c3c(ncn(-c4ccc(-c5ccccc5)cc4)c3=N)Oc3ccc4ccccc4c32)c1 (stereo not given) was tested, and the “activity change, negative = inhibition” value was -18.1%. With Cc1c(P(=S)(c2ccccc2)c2ccccc2)c2ccccc2n1CCCc1ccccc1 the “activity change, negative = inhibition” value was -6.79%. COc1cccc(C2c3c(ncn(-c4cccc(Br)c4)c3=N)Oc3ccc4ccccc4c32)c1 (stereo not given) was tested, and the Potency was 19.4 µM (active). In the case of COc1ccc(-n2cnc3c(c2=N)C(c2cccc(OC)c2)c2c(ccc4ccccc24)O3)cc1 (stereo not given), the Potency is reported as 9.72 µM (active). In the case of Cc1c(P(=O)(c2ccccc2)c2ccccc2)c2ccccc2n1C, the “activity change, negative = inhibition” value is reported as -18.1%. For Cc1c(P(=S)(c2ccccc2)c2ccccc2)c2ccccc2n1Cc1ccccc1, the “activity change, negative = inhibition” value was -21.2%. With COc1cccc(C2c3c(ncn(-c4ccccn4)c3=N)Oc3ccc4ccccc4c32)c1 (stereo not given) the Potency was 30.7 µM (active). With COc1cccc(C2c3c(ncn(-c4ccc5c(c4)OCO5)c3=N)Oc3ccc4ccccc4c32)c1 (stereo not given) the Potency was 6.14 µM (active). For COc1cccc(C2c3c(ncn(-c4ccccc4C)c3=N)Oc3ccc4ccccc4c32)c1 (stereo not given), the Potency was 9.72 µM (active). In the case of Cn1cc(P(=O)(c2ccccc2)c2ccccc2)c2ccccc21, the “activity change, negative = inhibition” value is reported as -17.1%.

Source: PubChem BioAssay AID2568 (National Center for Advancing Translational Sciences (NCATS), 2010)
